Read-out in assay [1]: Collagen III, COL3A1 (gene 1281)
The assay can be described thus: BSK_MyoF_CollagenIII: BioMAP Diversity Plus: MyoF Assay for Collagen III Biomarker Activity (AID 2284239). The conditions noted are these: primary human lung fibroblasts. An outline of the steps:
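Multiplexed cell assay in lung fibroblasts, harvested at 24 h post-dose. Collagen III detected by ELISA, with positive-direction fitting relative to DMSO vehicle.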

Read-out in assay [2]: Interleukin 17F (IL17F), IL17F (gene 112744)
The assay can be described thus: BSK_BT_xIL17F: BioMAP Diversity Plus: BT Assay for Interleukin 17F (IL17F) Biomarker Activity (AID 2284243). To be noted: primary human B cells with PBMC. In outline: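 Luminex readout of IL-17F secretion, 24 h; cells: human B cells with PBMC; positive-direction analysis, DMSO control.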

Read-out in assay [3]: Actin alpha 1 (ACTA1), ACTA1 (gene 58)
The assay can be described thus: BSK_MyoF_ACTA1: BioMAP Diversity Plus: MyoF Assay for Actin alpha 1 (ACTA1) Biomarker Activity (AID 2284244). To be noted: primary human lung fibroblasts. An outline of the steps: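 alpha-SMA levels read by ELISA against DMSO baseline, 24 h post-dose, in primary human lung fibroblasts. Parallel cultures stained with 0.1% SRB after 10% TCA fixation (560 nm) to flag overt cytotoxicity.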

Read-out in assay [4]: Interleukin 2 (IL2), IL2 (gene 3558)
The assay can be described thus: BSK_BT_xIL2: BioMAP Diversity Plus: BT Assay for Interleukin 2 (IL2) Biomarker Activity (AID 2284245). To be noted: primary human B cells with PBMC. In outline: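 Secreted IL-2 was read by Luminex xMAP from B cells co-cultured with PBMC (human primary) 24 h post-dosing; activity was analysed as gain of signal relative to DMSO vehicle.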

Read-out in assay [5]: Collagen IV, COL4A1 (gene 1282)
The assay can be described thus: BSK_MyoF_CollagenIV: BioMAP Diversity Plus: MyoF Assay for Collagen IV Biomarker Activity (AID 2284247). The conditions noted are these: primary human lung fibroblasts. In outline:
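Collagen IV quantified by ELISA in human lung fibroblast cultures 24 h after chemical treatment, with DMSO as baseline. Parallel SRB staining (0.1% SRB after TCA fixation, 560 nm) flags overt cytotoxicity.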

Read-out in assay [6]: Plasminogen activator inhibitor-1 (PAI1), SERPINE1 (gene 5054)
The assay can be described thus: BSK_MyoF_PAI1: BioMAP Diversity Plus: MyoF Assay for Plasminogen activator inhibitor-1 (PAI1) Biomarker Activity (AID 2284256).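 On outcome: PAI-1 protein level measured by ELISA in fibroblast cultures; PAI-1 read 24 h after compound addition.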 The conditions noted are these: primary human lung fibroblasts. In outline: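 In this multiplexed primary-cell system, fibroblasts from human lung received compound for 24 h before ELISA detection of PAI-1; overt toxicity was checked by SRB (0.1%, TCA-fixed, 560 nm) in parallel wells.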

Read-out in assay [7]: Interleukin-8 (IL8), CXCL8 (gene 3576)
The assay can be described thus: BSK_MyoF_IL8: BioMAP Diversity Plus: MyoF Assay for Interleukin-8 (IL8) Biomarker Activity (AID 2284261). The conditions noted are these: primary human lung fibroblasts. An outline of the steps:
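DMSO-normalised, upward-fitted IL-8 ELISA signal; human lung fibroblasts, 24 h chemical treatment.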

Read-out in assay [8]: Collagen I, COL1A1 (gene 1277)
The assay can be described thus: BSK_hDFCGF_CollagenI: BioMAP Diversity Plus: hDFCGF Assay for Collagen I Biomarker Activity (AID 2284250). To be noted: primary human foreskin fibroblasts. An outline of the steps:
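Collagen I quantified by ELISA 24 h after chemical dosing of human dermal fibroblast primary cells, with parallel SRB staining (0.1%, TCA-fixed, 560 nm) for overt cytotoxicity.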

Read-out in assay [9]: Interferon-inducible T-cell alpha chemoattractant (ITAC), CXCL11 (gene 6373)
The assay can be described thus: BSK_hDFCGF_ITAC: BioMAP Diversity Plus: hDFCGF Assay for Interferon-inducible T-cell alpha chemoattractant (ITAC) Biomarker Activity (AID 2284251). To be noted: primary human foreskin fibroblasts. In outline: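 Measured by ELISA, the chemokine level serves as the endpoint in human skin fibroblast primary cultures 24 h after compound addition. Increases relative to DMSO-treated wells define activity.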

Read-out in assay [10]: Plasminogen activator inhibitor-1 (PAI1), SERPINE1 (gene 5054)
The assay can be described thus: BSK_KF3CT_PAI1: BioMAP Diversity Plus: KF3CT Assay for Plasminogen activator inhibitor-1 (PAI1) Biomarker Activity (AID 2284252). The conditions noted are these: primary human keratinocytes with fibroblasts. An outline of the steps: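 PAI-1 levels quantified by ELISA after 24 h compound exposure of primary human skin keratinocytes co-cultured with fibroblasts. Activity is the gain relative to DMSO; cytotoxicity tracked in parallel cultures via SRB staining.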

Read-out in assay [11]: Interleukin-8 (IL8), CXCL8 (gene 3576)
The assay can be described thus: BSK_KF3CT_IL8: BioMAP Diversity Plus: KF3CT Assay for Interleukin-8 (IL8) Biomarker Activity (AID 2284254). The conditions noted are these: primary human keratinocytes with fibroblasts. In outline: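 Using parallel SRB-stained cultures to flag overt toxicity, the study quantified IL-8 by ELISA in human keratinocyte–foreskin fibroblast co-cultures 24 h after dosing, with DMSO as negative control and baseline.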

Assay [12] in a line: CCTE_Mundy_HCI_Cortical_NOG_NeuronCount: CCTE's Neurite Outgrowth Assay in rat cortical cells for Neuron Count, Mundy Lab (AID 2284236; active means hit-call score of the fitted dose curve at least 0.9, where 1 is the maximum;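 further: neurons counted by imaging betaIII-tubulin and Hoechst stained cortical cells; cells exposed to compound for about 48 hours before fixation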). An outline of the steps: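 Read-out: neuron number by high-content imaging of betaIII-tubulin (Alexa Fluor-488) and Hoechst-labelled rat primary cortical cells.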
A short description of assay [13]: CCTE_Mundy_HCI_Cortical_NOG_BPCount: CCTE's Neurite Outgrowth Assay in rat cortical cells for Branch Point Count, Mundy Lab (AID 2284237). An outline of the steps:
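Measured 50.33 h after dosing, this morphology endpoint uses rat primary cortical cultures labelled for betaIII-tubulin. Branch points are quantified by high-content imaging, with DMSO as negative control and baseline.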

Assay [14] is described as follows: CCTE_Mundy_HCI_hNP1_Casp3_7: CCTE's Caspase-Glo 3/7 Assay in human neuroprogenitor cells for Apoptosis, Mundy Lab (AID 2284240). In outline:
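Luminescent caspase-3/7 readout, 26.5 h post-dose, in human neural progenitor cells from WA09 embryonic stem cells. Cells grew 40–44 h at 37 °C, 5% CO2 before chemical addition. Activity analysed as signal increase over DMSO baseline.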

Assay [15] in a line: TAMU_HCS_1.5hr_SingleDonor1434_Cytotoxicity: Cytotoxicity Assessment using High-content Screening (HCS) Fluorescent Imaging for the Texas A&M University (TAMU) 1.5-hr Human Induced Pluripotent Stem Cell (iPSC)-derived Cardiotoxicity Assay (AID 2284234; active means hit-call score of the fitted dose curve at least 0.9, where 1 is the maximum). In outline:
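Nuclear counts from Hoechst 33342 imaging define cytotoxicity here, with EC10 (10% cell-count loss relative to DMSO) as point of departure. iPSC cardiomyocytes received 0.2-100 uM test chemical in 0.5% DMSO for 1.5 h at 37 C.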

Molecules are shown by their SMILES. Values joined by “and” are separate entries in the source; they are usually repeats but may differ in a detail not shown here. Equal values may be shown once. Records with an inconclusive call do not appear. Some structures have more than one record in an assay (separate samples or runs), and their calls can disagree. Active and inactive are the calls of the source. How the source made its calls, unless noted: active means hit-call score of the fitted dose curve at least 0.9, where 1 is the maximum; inactive means score below 0.9.

What is called AC50 is the concentration giving half of the maximal activity seen. `c1ccc(-c2ccccn2)nc1`: the outcome in assay [1], in [3], in assay [4], in assay [5], in [6] and in assay [7] was inactive. Also, in assay [2], the concentration at half-maximal activity (AC50) was 27.6 µM (active).

Consider `C=CC=CC=CCCCCC`, for which the outcome in assay [1], in assay [3], in [4], in assay [5], in [6] and in [7] was inactive. Also, in assay [2], the AC50 was 7.28 µM (active).

On to `CCO[Si](CCCN=C=O)(OCC)OCC`, for which the result in assay [1], in [2], in assay [3], in assay [4], in [5] and in assay [6] was inactive. For the same compound, the result in [7] was inactive.

As to `COc1ccc2nc(N)sc2c1`, the outcome in assay [1], in assay [2], in [3], in assay [4], in assay [5] and in assay [6] was inactive. In addition, the outcome in assay [7] was inactive.

With `C=CCOCC(O)CCl` (stereo unspecified), the outcome in assay [1], in assay [2], in [3], in [4], in assay [5] and in assay [6] was inactive. Moreover, the outcome in assay [7] was inactive.

For `CC(C)(c1cc(Br)c(OCCO)c(Br)c1)c1cc(Br)c(OCCO)c(Br)c1`, the AC50 in assay [1] is 7.69 µM (active); in [2] it was 23.8 µM (active); in assay [3], 10.7 µM (active); in assay [4] it was 18.7 µM (active); in assay [5], 9.43 µM (active); in assay [6], 9.61 µM (active). Further, in assay [7], the AC50 is 10.6 µM (active).

For `CC1OC1C1CCC2(C)OC2C1` (stereo unspecified), the outcome in [1], in assay [2], in assay [3], in assay [4], in [5] and in assay [6] was inactive. In assay [7], the result was inactive.

In the case of `C=CC(=O)OCC(Br)CBr` (stereo unspecified), the AC50 in assay [1] was 32.7 µM (active); in [2], 15.4 µM (active); in assay [3], 20 µM (active); in assay [4], 24.5 µM (active); in assay [5] it was 3.97 µM (active); in [6], 7.93 µM (active). In addition, in [7], the result was inactive.

As to `O=Nc1ccc(O)cc1`, the outcome in assay [1], in [2], in assay [3], in assay [4], in assay [5] and in [6] was inactive. In addition, the outcome in assay [7] was inactive.

For the compound `CC(C)C(=O)C(C)C`, the result in assay [1], in assay [2], in [3], in assay [4], in assay [5] and in assay [6] was inactive. For the same compound, in [7], the result was inactive.

For `COCc1c(C(C)C)nc(C(C)C)c(/C=C/[C@@H](O)C[C@@H](O)CC(=O)O)c1-c1ccc(F)cc1`, the AC50 is 0.867 µM (active) in assay [1]; 0.57 µM (active) in [2]; 0.0484 µM (active) in assay [3]; 0.58 µM (active) in [4]; 0.15 µM (active) in assay [6]. Moreover, the outcome in assay [5] was inactive.

Consider `CCCCC(CC)COCC1CO1` (stereo unspecified), for which the outcome in assay [8], in assay [9], in assay [10] and in assay [11] was inactive.

Take `Nc1ccc(N)c(Cl)c1`: the AC50 is 26.7 µM (active) in assay [8]; 23.4 µM (active) and 22.6 µM (active) in assay [9]; 13.1 µM (active) and 26.5 µM (active) in [10]. Also, the result in assay [8] and in assay [11] was inactive.

As to `C#CC1(O)CC[C@H]2[C@@H]3CCC4=CCCC[C@@H]4[C@H]3CC[C@@]21C` (stereo partly specified), the AC50 in [1] is 31.8 µM (active); in assay [2], 28.6 µM (active); in [3] it was 32.2 µM (active); in assay [4] it was 31.6 µM (active); in assay [6], 32 µM (active); in assay [7], 30.4 µM (active). Besides, in assay [5], the result was inactive.

Take `CC1(C)S[C@@H]2[C@H](NC(=O)COc3ccccc3)C(=O)N2[C@H]1C(=O)O`: the compound was called inactive in assay [12], in assay [13] and in assay [14].

For `CCO[Si](C)(OCC)OCC`, the result in assay [8], in [9], in [10] and in assay [11] was inactive.

On to `CCCCC(CC)COC(=O)c1ccccc1O` (stereo unspecified), for which the result in [1], in assay [2], in assay [3], in [4], in assay [5] and in assay [6] was inactive. Also, the outcome in [7] was inactive.

For `O=C(Cl)c1cc(C(=O)Cl)cc(C(=O)Cl)c1`, the AC50 in [1] was 33.2 µM (active); in assay [2] it was 29.5 µM (active); in assay [3], 35.1 µM (active); in assay [4], 29.7 µM (active); in [5] it was 30 µM (active); in [6] it was 39.1 µM (active).

Turning to `c1ccc2c(c1)ccc1cc3c(ccc4ccccc43)cc12`, the outcome in assay [15], in [1], in assay [2], in [3], in assay [4] and in [5] was inactive. Moreover, the outcome in assay [6] and in assay [7] was inactive. Also, the AC50 in [4] was 0.0436 µM (active).

Values taken from PubChem BioAssay (EPA / NIEHS).
